In article PMC7862700, “An all-to-all approach to the identification of sequence-specific readers for epigenetic DNA modifications on cytosine” one finds binding signal data, which are given here for two sequences.

Holding throughout (assay): DAPPL (digital affinity profiling via proximity ligation, sequencing); 10 mM Tris-HCl pH 7.5, 50 mM NaCl, 1 mM DTT, 4% glycerol, room temperature, 30 min; GST-TFs on glutathione beads, 16-mer random dsDNA library, 0.1% formaldehyde crosslink after washing; high values mean tight binding
Holding throughout (conditions): protein: recombinant; tags: N-terminal GST; dsDNA, one strand shown

One assay concerns the target T1, SPIC (Homo sapiens, UniProt Q8N5J4 1-248).
T1 sequence: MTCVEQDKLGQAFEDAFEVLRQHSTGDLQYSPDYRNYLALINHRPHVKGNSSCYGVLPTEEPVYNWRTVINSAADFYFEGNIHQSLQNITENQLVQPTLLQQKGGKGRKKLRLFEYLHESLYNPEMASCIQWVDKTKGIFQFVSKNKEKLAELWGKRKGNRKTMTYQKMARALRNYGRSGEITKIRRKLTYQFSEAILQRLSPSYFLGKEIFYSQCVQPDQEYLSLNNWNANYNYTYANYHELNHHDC
In outline:
(§1)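 Binding signal is defined as a hexamer's read frequency for one factor over its frequency for the tag-only sample. To obtain reads, GST-fused human transcription factors were expressed in yeast, captured on glutathione beads, barcoded with DNA and pooled with that sample. Pools met 200 nmole of a 16-mer random double-stranded DNA library in Tris/NaCl/DTT/glycerol buffer for 30 min at room temperature before washing, 0.1% formaldehyde crosslinking, proximity ligation (BsaI/T4 ligase, 1 h, 37 °C), PCR and Illumina NextSeq500 sequencing.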

The target in a further assay is T2, GABPA (Homo sapiens, UniProt Q06546 1-454).
T2 sequence: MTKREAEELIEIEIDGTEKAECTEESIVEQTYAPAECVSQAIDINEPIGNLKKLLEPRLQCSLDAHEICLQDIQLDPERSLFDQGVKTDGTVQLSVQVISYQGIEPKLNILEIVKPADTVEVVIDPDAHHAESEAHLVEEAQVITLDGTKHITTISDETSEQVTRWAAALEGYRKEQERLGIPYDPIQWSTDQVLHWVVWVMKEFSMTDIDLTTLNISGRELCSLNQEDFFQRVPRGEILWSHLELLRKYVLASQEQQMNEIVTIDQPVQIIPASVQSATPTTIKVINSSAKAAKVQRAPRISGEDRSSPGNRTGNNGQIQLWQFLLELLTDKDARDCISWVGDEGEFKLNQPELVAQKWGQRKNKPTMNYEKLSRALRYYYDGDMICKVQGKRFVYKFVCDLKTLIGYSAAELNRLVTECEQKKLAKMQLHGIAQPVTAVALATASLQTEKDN
In outline:
as §1

A further assay concerns the target ELF1 (Homo sapiens, UniProt P32519 1-619). In outline:
as §1

In another assay the target is T3, EHF (Homo sapiens, UniProt Q9NZC4 1-300).
T3 sequence: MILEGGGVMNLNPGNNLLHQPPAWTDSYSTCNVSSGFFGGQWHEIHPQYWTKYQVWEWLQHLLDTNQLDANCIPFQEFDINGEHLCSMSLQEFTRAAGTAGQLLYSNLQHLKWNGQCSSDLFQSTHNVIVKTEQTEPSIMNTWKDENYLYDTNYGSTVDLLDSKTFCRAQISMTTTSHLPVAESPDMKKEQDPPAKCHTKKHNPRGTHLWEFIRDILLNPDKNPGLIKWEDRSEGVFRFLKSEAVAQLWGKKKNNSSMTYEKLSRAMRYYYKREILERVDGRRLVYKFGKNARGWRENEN
In outline:
as §1

Another assay addresses SPIB (Homo sapiens, UniProt Q01892 1-262). In outline:
as §1

In another assay the target is ELF4 (Homo sapiens, UniProt Q99607 1-663). In outline:
as §1

A further assay addresses T4, ETV2 (Homo sapiens, UniProt O00321 1-342).
T4 sequence: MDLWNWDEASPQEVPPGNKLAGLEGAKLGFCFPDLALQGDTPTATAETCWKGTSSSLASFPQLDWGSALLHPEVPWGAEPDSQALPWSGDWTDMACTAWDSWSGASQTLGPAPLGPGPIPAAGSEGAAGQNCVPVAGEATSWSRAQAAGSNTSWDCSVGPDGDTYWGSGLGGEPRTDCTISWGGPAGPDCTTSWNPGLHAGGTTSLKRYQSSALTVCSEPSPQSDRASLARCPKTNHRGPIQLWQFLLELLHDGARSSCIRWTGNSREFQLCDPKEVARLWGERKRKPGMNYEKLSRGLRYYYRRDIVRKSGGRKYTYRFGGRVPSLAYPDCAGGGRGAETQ
The method in brief: as §1

The next assay deals with T5, ELF3 (Homo sapiens, UniProt P78545 1-371).
T5 sequence: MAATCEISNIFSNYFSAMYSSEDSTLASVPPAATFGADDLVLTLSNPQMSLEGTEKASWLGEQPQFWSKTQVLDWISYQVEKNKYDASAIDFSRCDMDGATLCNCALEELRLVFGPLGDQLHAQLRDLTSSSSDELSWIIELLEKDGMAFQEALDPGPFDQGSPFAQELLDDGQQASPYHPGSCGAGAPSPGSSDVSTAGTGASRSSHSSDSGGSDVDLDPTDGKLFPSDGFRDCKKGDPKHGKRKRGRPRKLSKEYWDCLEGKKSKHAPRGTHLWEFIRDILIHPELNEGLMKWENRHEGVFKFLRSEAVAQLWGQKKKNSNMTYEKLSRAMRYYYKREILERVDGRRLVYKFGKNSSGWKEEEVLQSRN
The method in brief: as §1

The target in another assay is ETV1 (Homo sapiens, UniProt P50549 1-477). In outline:
as §1

The target of a further assay is T6, ERF (Homo sapiens, UniProt P50548 1-548).
T6 sequence: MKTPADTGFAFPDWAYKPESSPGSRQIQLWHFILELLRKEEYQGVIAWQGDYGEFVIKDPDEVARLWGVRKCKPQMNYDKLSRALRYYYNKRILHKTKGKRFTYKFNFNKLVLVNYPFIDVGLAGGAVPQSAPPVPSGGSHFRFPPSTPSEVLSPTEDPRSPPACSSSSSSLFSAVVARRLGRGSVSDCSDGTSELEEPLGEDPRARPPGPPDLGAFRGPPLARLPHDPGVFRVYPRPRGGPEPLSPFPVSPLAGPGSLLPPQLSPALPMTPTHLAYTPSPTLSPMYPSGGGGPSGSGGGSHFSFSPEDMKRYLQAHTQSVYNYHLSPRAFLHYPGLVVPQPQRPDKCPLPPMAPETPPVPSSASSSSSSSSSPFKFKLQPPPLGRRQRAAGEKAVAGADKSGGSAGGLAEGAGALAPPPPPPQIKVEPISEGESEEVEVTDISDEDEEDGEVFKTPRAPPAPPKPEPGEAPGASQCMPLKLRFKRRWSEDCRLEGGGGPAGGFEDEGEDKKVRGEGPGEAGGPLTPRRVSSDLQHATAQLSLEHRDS
The method in brief:
as §1

For another assay, the target named is T7, ETV3L (Homo sapiens, UniProt Q6ZN32 1-361).
T7 sequence: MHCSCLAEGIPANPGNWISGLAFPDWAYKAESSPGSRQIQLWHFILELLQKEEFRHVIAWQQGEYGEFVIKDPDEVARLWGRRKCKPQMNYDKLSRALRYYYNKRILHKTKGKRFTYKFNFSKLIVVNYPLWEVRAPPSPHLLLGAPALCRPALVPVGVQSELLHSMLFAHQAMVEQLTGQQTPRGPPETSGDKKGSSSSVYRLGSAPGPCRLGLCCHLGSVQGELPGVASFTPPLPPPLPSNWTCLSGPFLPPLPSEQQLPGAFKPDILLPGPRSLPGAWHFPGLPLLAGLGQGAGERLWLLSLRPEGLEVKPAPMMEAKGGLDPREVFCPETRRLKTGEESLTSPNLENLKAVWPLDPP
In outline: as §1

The next assay deals with T8, ETS2 (Homo sapiens, UniProt P15036 1-469).
T8 sequence: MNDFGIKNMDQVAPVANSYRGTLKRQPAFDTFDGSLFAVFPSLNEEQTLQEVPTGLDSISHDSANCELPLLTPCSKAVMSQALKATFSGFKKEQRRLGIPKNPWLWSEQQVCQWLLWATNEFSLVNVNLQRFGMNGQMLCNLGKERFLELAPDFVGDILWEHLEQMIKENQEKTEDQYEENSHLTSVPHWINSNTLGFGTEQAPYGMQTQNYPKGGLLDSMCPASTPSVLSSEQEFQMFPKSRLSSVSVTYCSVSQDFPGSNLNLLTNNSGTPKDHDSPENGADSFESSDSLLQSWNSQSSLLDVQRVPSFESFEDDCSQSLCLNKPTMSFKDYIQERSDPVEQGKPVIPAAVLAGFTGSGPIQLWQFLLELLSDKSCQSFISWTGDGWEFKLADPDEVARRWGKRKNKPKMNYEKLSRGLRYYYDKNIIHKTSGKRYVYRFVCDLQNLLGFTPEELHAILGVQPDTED
In outline: as §1

The next assay has as its target T9, ETV3 (Homo sapiens, UniProt P41162-2 1-143).
T9 sequence: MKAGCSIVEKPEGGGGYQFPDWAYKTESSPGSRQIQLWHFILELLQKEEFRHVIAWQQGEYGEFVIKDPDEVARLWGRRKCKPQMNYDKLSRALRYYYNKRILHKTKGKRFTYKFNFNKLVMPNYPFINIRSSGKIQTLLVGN
In outline:
as §1

Sequence of SPIB (Q01892 whole entry): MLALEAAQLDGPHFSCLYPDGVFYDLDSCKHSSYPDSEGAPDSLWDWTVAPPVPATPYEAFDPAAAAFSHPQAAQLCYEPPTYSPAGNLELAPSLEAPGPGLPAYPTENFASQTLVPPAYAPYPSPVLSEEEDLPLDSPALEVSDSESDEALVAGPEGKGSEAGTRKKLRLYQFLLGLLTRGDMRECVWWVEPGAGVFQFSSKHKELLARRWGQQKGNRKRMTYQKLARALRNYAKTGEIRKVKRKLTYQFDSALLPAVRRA
Sequence of ETV1 (P50549 whole entry): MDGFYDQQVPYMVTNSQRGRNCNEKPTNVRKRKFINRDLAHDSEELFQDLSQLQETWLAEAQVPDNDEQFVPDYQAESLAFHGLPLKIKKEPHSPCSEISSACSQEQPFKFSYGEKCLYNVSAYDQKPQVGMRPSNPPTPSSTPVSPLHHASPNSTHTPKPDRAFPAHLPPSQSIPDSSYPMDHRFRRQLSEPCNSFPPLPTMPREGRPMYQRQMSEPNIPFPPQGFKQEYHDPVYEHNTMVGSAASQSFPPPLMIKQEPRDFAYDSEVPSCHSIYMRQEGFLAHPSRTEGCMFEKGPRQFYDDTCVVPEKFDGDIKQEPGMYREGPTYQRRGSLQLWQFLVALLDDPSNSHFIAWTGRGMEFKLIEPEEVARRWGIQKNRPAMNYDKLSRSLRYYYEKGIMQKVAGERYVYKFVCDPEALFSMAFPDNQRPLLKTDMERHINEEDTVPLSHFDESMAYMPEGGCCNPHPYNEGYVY
Sequence of ELF4 (Q99607 whole entry): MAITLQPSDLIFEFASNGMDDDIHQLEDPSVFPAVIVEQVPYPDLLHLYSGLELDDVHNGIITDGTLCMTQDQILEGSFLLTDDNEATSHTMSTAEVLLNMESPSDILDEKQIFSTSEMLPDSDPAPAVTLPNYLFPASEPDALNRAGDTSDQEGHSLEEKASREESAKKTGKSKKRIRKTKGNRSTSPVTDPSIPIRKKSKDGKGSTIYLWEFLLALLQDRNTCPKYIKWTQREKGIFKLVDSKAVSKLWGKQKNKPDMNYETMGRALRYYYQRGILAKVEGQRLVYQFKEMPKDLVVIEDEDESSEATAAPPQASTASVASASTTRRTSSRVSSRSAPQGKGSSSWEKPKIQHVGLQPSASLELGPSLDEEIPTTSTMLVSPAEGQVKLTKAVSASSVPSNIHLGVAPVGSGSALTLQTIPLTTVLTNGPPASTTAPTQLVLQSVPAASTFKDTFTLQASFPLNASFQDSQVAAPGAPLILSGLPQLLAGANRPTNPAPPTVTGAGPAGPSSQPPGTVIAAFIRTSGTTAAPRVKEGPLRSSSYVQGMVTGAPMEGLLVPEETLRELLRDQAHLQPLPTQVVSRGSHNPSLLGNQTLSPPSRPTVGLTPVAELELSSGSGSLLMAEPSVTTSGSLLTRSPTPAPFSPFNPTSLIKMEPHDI
Sequence of ELF1 (P32519 whole entry): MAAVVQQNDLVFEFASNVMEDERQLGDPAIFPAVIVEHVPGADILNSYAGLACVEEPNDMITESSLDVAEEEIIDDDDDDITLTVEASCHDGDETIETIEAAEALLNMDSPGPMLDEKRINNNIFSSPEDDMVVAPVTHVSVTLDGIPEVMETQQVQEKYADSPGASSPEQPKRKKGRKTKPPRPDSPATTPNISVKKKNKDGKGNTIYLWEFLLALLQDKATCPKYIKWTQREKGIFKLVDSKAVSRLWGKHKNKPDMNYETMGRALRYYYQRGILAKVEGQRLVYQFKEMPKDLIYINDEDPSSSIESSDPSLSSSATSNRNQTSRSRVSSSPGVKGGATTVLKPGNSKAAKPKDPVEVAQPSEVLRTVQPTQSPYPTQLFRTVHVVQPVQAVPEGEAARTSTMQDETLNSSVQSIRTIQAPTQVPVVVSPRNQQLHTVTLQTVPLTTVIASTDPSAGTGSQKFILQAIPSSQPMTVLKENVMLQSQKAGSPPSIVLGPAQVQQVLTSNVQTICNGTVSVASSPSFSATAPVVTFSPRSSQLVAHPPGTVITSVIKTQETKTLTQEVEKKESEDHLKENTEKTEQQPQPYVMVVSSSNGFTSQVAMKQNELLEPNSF

With CTAGGG, in the assay with SPIC, the binding signal was 1.07 fold enrichment (6-mer frequency, TF over GST control).
Take CAGCTC: the binding signal was 1.01 fold enrichment (6-mer frequency, TF over GST control) in the assay with GABPA; 1.06 fold enrichment (6-mer frequency, TF over GST control) with ELF1; 1.01 fold enrichment (6-mer frequency, TF over GST control) with EHF; 1.01 fold enrichment (6-mer frequency, TF over GST control) with SPIB; 1.06 fold enrichment (6-mer frequency, TF over GST control) with SPIC; 1.05 fold enrichment (6-mer frequency, TF over GST control) with ELF4. Moreover, the binding signal with ETV2 is 1.02 fold enrichment (6-mer frequency, TF over GST control); with ELF3, 1.04 fold enrichment (6-mer frequency, TF over GST control); in the assay with ETV1, 1.08 fold enrichment (6-mer frequency, TF over GST control); with ERF it was 1.05 fold enrichment (6-mer frequency, TF over GST control); in the assay with ETV3L, 1.11 fold enrichment (6-mer frequency, TF over GST control); in the assay with ETS2 it was 1.06 fold enrichment (6-mer frequency, TF over GST control). Moreover, in the assay with ETV3, the binding signal was 1 fold enrichment (6-mer frequency, TF over GST control).
